The values that follow come from PubChem BioAssay (Tox21).

Experiment [1] in a line: Human pregnane X receptor (PXR) small molecule agonists, qHTS cell viability counter screen (AID 1346977). Further: nearly all actives have a fitted effect of over 50% in size. Further: potency means the concentration at half of the fitted maximal effect. In outline: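 Readout is CellTiter-Fluor fluorescence from PXR-Luc HepG2 cells. Plated cells rested 5hr, then were treated with compounds for 24hr at 37C and 5% CO2, with reagent present during the last hour.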
In general terms: qHTS replaces the single test concentration by a dilution series.

A short description of experiment [2]: Caspase-3/7 induction in HepG2 cells by small molecules, qHTS assay (AID 1346978). Further: nearly all actives have a fitted effect of over 15% in size. In outline: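 Wild-type HepG2 cells (2,000/well) were settled 5 h at 37 C, 5% CO2, then exposed to compounds in DMSO for 17 h. Caspase-3/7 activity was read by luminescence 30 min after adding Caspase-Glo 3/7 reagent at room temperature.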
Experiment [3] in a line: Caspase-3/7 induction in HepG2 cells by small molecules, qHTS cell viability counter screen (AID 1346981). Further: series mostly up to about 92 µM; nearly all actives have a fitted effect of over 30% in size. In outline:
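Wild-type HepG2 cells (2,000/well) were allowed to settle for 5 hr at 37 C, 5% CO2, then dosed with compounds in DMSO by pin transfer. After 16 hr at 37 C, CellTiter-Fluor was added and fluorescence read 1 hr later.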

Experiment [4] has as its target Nuclear receptor subfamily 1 group I member 2 (Homo sapiens) (UniProt O75469). The experiment can be described thus: Human pregnane X receptor (PXR) small molecule agonists, qHTS assay (AID 1346982). Further: nearly all actives have a fitted effect of over 35% in size. Further: potency means the concentration at half of the fitted maximal effect. In outline: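 PXR-Luc HepG2 cells (CYP3A4 promoter-driven luciferase) were seeded in medium with 5% charcoal-stripped FBS, left 5 hr at 37 C, then exposed to compounds in DMSO for 24 hr. Luminescence was read after ONE-Glo addition.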

For experiment [5], the target named is Nuclear receptor subfamily 1 group I member 2 (Rattus norvegicus) (UniProt Q9R1A7). Put plainly: Rat pregnane X receptor (rPXR) activation by small molecules, qHTS assay (AID 1346983). Further: nearly all actives have a fitted effect of over 20% in size. The conditions noted are these: rPXR luciferase reporter cells, One-Glo luminescence, 24 h; max activation: hits give high values. In outline:
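Cell-based rPXR luciferase reporter assay, 2,000 cells per well, rested 5hr at 37 C before compound addition in DMSO, then 24 hr at 37 C. One-Glo reagent was added and luminescence read after 30 min at room temperature.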

The target of experiment [6] is Nuclear receptor subfamily 1 group I member 2 (Homo sapiens) (UniProt O75469). Put plainly: CYP3A4 induction through human pregnane X receptor (PXR) by small molecules, qHTS assay (AID 1346984). Further: nearly all actives have a fitted effect of over 40% in size. In outline:
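DPX-2 cells (HepG2 co-transfected with PXR and CYP3A4 promoter-luciferase) treated with compounds 24 h at 37C; luciferin-IPA CYP3A4 substrate 3uM final added for 3 h, then One-Glo; luminescence read. qHTS format.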

Experiment [7] shares this target. The experiment can be described thus: Human pregnane X receptor (PXR) activation by small molecules, qHTS assay (AID 1346985). Further: nearly all actives have a fitted effect of over 40% in size. In outline:
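DPX-2 cells (HepG2 co-transfected with a PXR response element and a CYP3A4-promoter luciferase construct) were seeded at 2,000 per well, rested 5 hr at 37C, then exposed to DMSO-dissolved compounds for 24 hr. Activation was read as luciferase luminescence.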

For experiment [8], the target named is Cytochrome P450 2D6 (Homo sapiens) (UniProt P10635). Put plainly: Cytochrome P450 Family 2 Subfamily D Member 6 (CYP2D6) small molecule antagonists: luciferase reporter qHTS assay (AID 1671196). Further: nearly all actives have a fitted effect of over 50% in size. Further: potency means the concentration at half of the fitted maximal effect. On activity change, negative = inhibition: series mostly up to about 120 µM. In outline:
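CYP2D6 enzyme–substrate mix was held with compound for 10 min at room temperature, then NADPH regeneration solution was added and the reaction ran 1 h at room temperature. Luciferin product was detected by luminescence after 20 min with detection reagent.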

Experiment [9] can be described thus: Caspase-3/7 induction in CHO-K1 cells by small molecules, qHTS assay (AID 1346980). Further: nearly all actives have a fitted effect of over 15% in size. In outline: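 Wild-type cells were seeded at 1,500 per well and settled 5 hr at 37 C, 5% CO2, then exposed to DMSO-dissolved compounds for 17 hr. Caspase-Glo 3/7 reagent was added, and luminescence was read after 30min at room temperature.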
Experiment [10] in a line: Caspase-3/7 induction in CHO-K1 cells by small molecules, qHTS cell viability counter screen (AID 1346979). Further: nearly all actives have a fitted effect of over 35% in size. Further: potency means the concentration at half of the fitted maximal effect. In outline:
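To flag cytotoxic compounds, treated CHO-K1 wild-type cells were given CellTiter-Fluor at 16hr and read fluorescently after 1hr at 37C; the caspase-3/7 luminescence was measured in these same wells.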

A number with no mark means an inactive call. Inconclusive results are not listed. Calls of active or inactive are those of the source. The call rests on the fitted dose curve; in most records, active means well fitted curve in the direction sought with a large enough effect in the repeat runs; inconclusive means weak or mixed curves; inactive means no such curve, though single readings can be large; an effect the other way counts as inactive or inconclusive.
On the % scale 0 is the no-effect control and ±100 the full control effect.

Sequence of Nuclear receptor subfamily 1 group I member 2 (Rattus norvegicus) (Q9R1A7 whole entry, looked up): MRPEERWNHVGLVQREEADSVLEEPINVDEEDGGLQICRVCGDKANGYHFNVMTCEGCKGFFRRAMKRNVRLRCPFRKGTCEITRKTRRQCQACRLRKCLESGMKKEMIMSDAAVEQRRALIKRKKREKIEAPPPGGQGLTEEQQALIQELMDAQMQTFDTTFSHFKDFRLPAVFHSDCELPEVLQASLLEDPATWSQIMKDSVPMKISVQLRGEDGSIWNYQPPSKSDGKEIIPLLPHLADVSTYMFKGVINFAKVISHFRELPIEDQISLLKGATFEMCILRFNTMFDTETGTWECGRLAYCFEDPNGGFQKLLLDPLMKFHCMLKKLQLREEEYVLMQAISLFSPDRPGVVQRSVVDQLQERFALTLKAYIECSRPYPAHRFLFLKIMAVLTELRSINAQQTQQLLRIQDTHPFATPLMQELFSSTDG
Sequence of Nuclear receptor subfamily 1 group I member 2 (Homo sapiens) (O75469 whole entry, looked up): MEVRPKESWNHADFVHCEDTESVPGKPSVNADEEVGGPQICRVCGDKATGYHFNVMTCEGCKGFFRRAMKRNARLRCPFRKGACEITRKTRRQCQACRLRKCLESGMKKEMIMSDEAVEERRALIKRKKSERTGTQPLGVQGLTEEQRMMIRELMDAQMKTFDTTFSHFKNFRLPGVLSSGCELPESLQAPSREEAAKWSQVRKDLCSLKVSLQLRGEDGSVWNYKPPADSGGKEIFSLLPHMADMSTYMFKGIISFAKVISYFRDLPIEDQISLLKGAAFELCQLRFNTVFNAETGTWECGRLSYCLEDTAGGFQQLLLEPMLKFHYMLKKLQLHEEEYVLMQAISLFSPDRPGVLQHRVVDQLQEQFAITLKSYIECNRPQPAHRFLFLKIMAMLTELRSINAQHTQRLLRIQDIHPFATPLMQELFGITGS
Sequence of Cytochrome P450 2D6 (Homo sapiens) (P10635 whole entry, looked up): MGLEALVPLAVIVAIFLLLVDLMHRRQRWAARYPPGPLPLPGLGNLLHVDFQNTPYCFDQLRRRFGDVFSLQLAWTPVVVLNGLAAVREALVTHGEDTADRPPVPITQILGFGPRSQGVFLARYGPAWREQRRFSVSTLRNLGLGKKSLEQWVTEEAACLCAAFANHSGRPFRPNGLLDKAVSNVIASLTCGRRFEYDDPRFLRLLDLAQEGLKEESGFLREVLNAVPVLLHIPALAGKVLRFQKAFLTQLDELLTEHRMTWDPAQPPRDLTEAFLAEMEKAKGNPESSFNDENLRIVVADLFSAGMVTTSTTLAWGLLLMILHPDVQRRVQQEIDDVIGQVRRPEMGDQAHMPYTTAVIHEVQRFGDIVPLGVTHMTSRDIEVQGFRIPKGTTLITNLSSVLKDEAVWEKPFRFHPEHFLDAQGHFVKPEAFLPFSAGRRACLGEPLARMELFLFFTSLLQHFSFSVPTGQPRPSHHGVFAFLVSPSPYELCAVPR

As to `O=C(O)Cn1c(C(=O)Nc2nc(-c3ccccc3Cl)cs2)cc2ccccc21`, the Potency result in experiment [1], in [3], in experiment [6], in experiment [7] and in [8] was “inactive” in each case. Also, the call in [2] was inactive. In addition, in experiment [4], the Potency was 26.6 µM (active). Besides, the max activation in [5] is -0.843%.
As to `CCCCCc1ccc(N)cc1`, the Potency entry in [1], in experiment [9] and in experiment [3] was “inactive” throughout. The molecule was called inactive in experiment [2]. The Potency in experiment [8] was 31.7 µM (active).
Consider `CCCCCCCCCC(=O)OCC`, for which the Potency result in experiment [1], in experiment [10], in experiment [3], in [4] and in experiment [8] was “inactive” in each case. Moreover, the molecule was called inactive in [2].
Consider `CN(C(=O)CCCOc1ccc2[nH]c(=O)ccc2c1)C1CCCCC1`, for which the Potency result in [1], in [9], in [3] and in [8] was “inactive” each time. Further, in experiment [2], the call was inactive.
With `NC[C@H]1O[C@H](O[C@H]2[C@H](O)[C@@H](O[C@H]3O[C@H](CO)[C@@H](O)[C@H](N)[C@H]3O)[C@H](N)C[C@@H]2N)[C@H](O)[C@@H](O)[C@@H]1O`, the activity change, negative = cytotoxicity in [1] is -6.07% [at 8.39 µM]; in experiment [3], -2.29% [at 8.39 µM]. In experiment [2], the caspase activation was 0.334% [at 8.39 µM]. The caspase-3/7 activation in experiment [9] is 1.24% [at 8.39 µM]. Besides, the activation in experiment [4] is 13.1% [at 8.39 µM]. Further, the max activation in [5] is -1%. In addition, the Potency entry in experiment [6] and in experiment [7] was “inactive” throughout. Further, in [8], the activity change, negative = inhibition was -0.562% [at 10.5 µM].
Consider `NCCCOCCOCCOCCCN`, for which the Potency result in experiment [1], in experiment [9] and in experiment [3] was “inactive” in each case. In [2], the call was inactive. For the same molecule, in experiment [8], the Potency is 20 µM (active).
On to `OCCC1CCCCN1` (configuration not stated), for which the Potency entry in experiment [1], in experiment [3] and in [4] was “inactive” throughout. Further, the call in [2] was inactive.
For `CC(=O)O[C@H]1C[C@@H]2CC[C@@H]3[C@H](CC[C@@]4(C)[C@H]3C[C@H]([N+]3(C)CCCCC3)[C@@H]4OC(C)=O)[C@@]2(C)C[C@@H]1N1CCCCC1`, the Potency result in [1], in experiment [10], in experiment [3], in [6] and in experiment [7] was “inactive” in each case. Further, the outcome in [2] was inactive. Also, the max activation in experiment [5] was -3.12%.
As to `O=C(O)c1cccc(N(Cc2cccnc2)c2ccc(OC(F)F)c(OC(F)F)c2)c1`, in experiment [1], the Potency result is “inactive”. The call in [2] was inactive. Also, the results for the Potency in [10] and in experiment [4] were 68.6 µM (active) and 43.3 µM (active), respectively.
`O=C(O)Cc1cc(I)c(Oc2ccc(O)c(I)c2)c(I)c1`: the Potency result in [1], in experiment [10] and in experiment [3] was “inactive” each time. The outcome in [2] was inactive. Further, the max activation in experiment [5] was -1.77%.
Consider `CN(c1nccc(=O)[nH]1)C1CCN(c2nc3ccccc3n2Cc2ccc(F)cc2)CC1`, for which the Potency result in [1], in experiment [3], in experiment [6] and in [7] was “inactive” each time. Also, the molecule was called inactive in experiment [2]. The max activation in [5] was -3.1%. The Potency in [8] is 12.3 µM (active).
With `CC(=O)c1ccc2c(c1)[C@H](NC(=O)c1ccc(F)cc1)[C@@H](O)C(C)(C)O2`, the Potency entry in experiment [1], in [9] and in [4] was “inactive” each time. In experiment [2], the outcome was inactive. Further, the Potency in experiment [8] is 18.8 µM (active).
In the case of `O=c1[nH]cnc2ccccc12`, the Potency result in [1], in experiment [3] and in [8] was “inactive” in each case. Besides, the call in [2] was inactive. Also, the Potency in [4] is 0.398 µM (active).
In the case of `CCOc1ccc(NC(=O)CC(C)=O)cc1`, the Potency result in experiment [1], in [10], in experiment [3] and in experiment [4] was “inactive” in each case. In experiment [2], the result was inactive. For the same molecule, in experiment [8], the Potency is 35.6 µM (active).
As for `CC1(C)CCC(C)(C)c2cc(NC(=O)c3ccc(C(=O)O)cc3)ccc21`, the Potency result in [1], in [9], in experiment [4], in [6], in [7] and in experiment [8] was “inactive” throughout. Further, in experiment [2], the molecule was called inactive. Further, in experiment [5], the max activation is -8.01%.
Turning to `Oc1ccc(O)c2c(O)cccc12`, the Potency result in [1], in experiment [10] and in experiment [8] was “inactive” each time. Besides, the molecule was classed as inactive in [2].
For the molecule `CC(=O)N(O)CCCCCNC(=O)CCC(=O)N(O)CCCCCNC(=O)CCC(=O)N(O)CCCCCN`, the Potency entry in experiment [1], in [10], in experiment [3], in [6] and in experiment [7] was “inactive” throughout. Also, the outcome in experiment [2] was inactive. The max activation in experiment [5] is -2.68%.
Regarding `Nc1cnn([C@@H]2O[C@H](CO)[C@@H](O)[C@H]2O)c(=O)n1`, the Potency result in experiment [1], in [9], in [3], in experiment [4] and in experiment [8] was “inactive” throughout. Besides, the molecule was classed as inactive in [2].
Consider `CCCOc1ccc2nc(NC(=O)OC)[nH]c2c1`, for which the Potency entry in experiment [1], in experiment [9], in [3] and in [8] was “inactive” throughout. Moreover, the molecule was called inactive in experiment [2]. The Potency in experiment [4] is 3.76 µM (active).
Regarding `O=[N+]([O-])c1cc[n+]([O-])cc1`, the Potency was 54.5 µM (active) in experiment [1], 38.6 µM (active) in experiment [10] and 35.6 µM (active) in [8]. For the same molecule, the molecule was called inactive in experiment [2]. Further, the Potency result in experiment [4] was “inactive”.
Regarding `N#Cc1c(F)cccc1F`, the result in [2] was inactive. In addition, the Potency result in [10], in experiment [3] and in experiment [8] was “inactive” each time.
For the molecule `O=C(O)C(c1ccc(Cl)cc1)c1ccc(Cl)cc1`, the Potency result in [1], in experiment [10], in experiment [9], in [3], in experiment [4] and in [8] was “inactive” each time.
For the molecule `Cc1nc2ccccc2n1Cc1ccc(Cl)cc1`, in experiment [2], the call was inactive. Besides, the Potency is 7.5 µM (active) in [10] and 15.5 µM (active) in experiment [8]. Moreover, the Potency result in experiment [9], in experiment [3], in [6] and in experiment [7] was “inactive” throughout. For the same molecule, the max activation in experiment [5] is -21.8%.
Turning to `CCN(CC)CCNC(C(=O)OCCC(C)C)c1ccccc1` (configuration not stated), in experiment [2], the molecule was called inactive. Also, the Potency entry in experiment [10] and in experiment [3] was “inactive” each time. In experiment [5], the max activation is -0.588%. The Potency in [8] is 1.74 µM (active).
As for `CN1CCC(OC(c2ccccc2)c2ccccc2)CC1`, the molecule was called inactive in [2]. Moreover, the Potency entry in [10], in experiment [9] and in [3] was “inactive” in each case.
Take `C[C@@H](C1=C(CCN(C)C)Cc2ccccc21)c1ccccn1`: the outcome in [2] was inactive. The Potency result in experiment [10], in [9], in experiment [3] and in [4] was “inactive” throughout. The Potency in experiment [8] was 11 µM (active).
Consider `CCCCOc1ccc(CC(=O)NO)cc1`, for which the call in [2] was inactive. Moreover, the Potency in experiment [10] is 23.7 µM (active); in experiment [8], 15.5 µM (active). The Potency entry in experiment [9], in experiment [4], in experiment [6] and in experiment [7] was “inactive” each time. The max activation in experiment [5] was -0.916%.
`CCCCCOC(=O)COc1cc(N2C(=O)C3=C(CCCC3)C2=O)c(F)cc1Cl`: the outcome in experiment [2] was inactive. In addition, the Potency entry in experiment [10], in experiment [9] and in experiment [3] was “inactive” throughout. Also, in [8], the Potency is 25.2 µM (active).
For `CNCC[C@@H](Oc1ccccc1C)c1ccccc1`, the molecule was called inactive in experiment [2]. Also, the Potency result in [10], in experiment [9], in experiment [3] and in experiment [4] was “inactive” in each case.
For `O=C(CC(=O)c1ccccc1)c1ccccc1`, the result in experiment [2] was inactive. The Potency result in experiment [9] and in [3] was “inactive” throughout. The Potency in experiment [4] is 65.7 µM (active).
